For 46 molecules, Percent Effect results are on record in ChEMBL document CHEMBL3988442, “University of Dundee, Small-Polar-MMV Screening Library” (2021).

The target in assay [1] is T1, Aspartate--tRNA(Asp/Asn) ligase (Mycobacterium tuberculosis (strain ATCC 25618 / H37Rv)) (UniProt P9WFW3). Also: in the data most compounds retested in dose-response had high values.
T1 sequence (whole entry): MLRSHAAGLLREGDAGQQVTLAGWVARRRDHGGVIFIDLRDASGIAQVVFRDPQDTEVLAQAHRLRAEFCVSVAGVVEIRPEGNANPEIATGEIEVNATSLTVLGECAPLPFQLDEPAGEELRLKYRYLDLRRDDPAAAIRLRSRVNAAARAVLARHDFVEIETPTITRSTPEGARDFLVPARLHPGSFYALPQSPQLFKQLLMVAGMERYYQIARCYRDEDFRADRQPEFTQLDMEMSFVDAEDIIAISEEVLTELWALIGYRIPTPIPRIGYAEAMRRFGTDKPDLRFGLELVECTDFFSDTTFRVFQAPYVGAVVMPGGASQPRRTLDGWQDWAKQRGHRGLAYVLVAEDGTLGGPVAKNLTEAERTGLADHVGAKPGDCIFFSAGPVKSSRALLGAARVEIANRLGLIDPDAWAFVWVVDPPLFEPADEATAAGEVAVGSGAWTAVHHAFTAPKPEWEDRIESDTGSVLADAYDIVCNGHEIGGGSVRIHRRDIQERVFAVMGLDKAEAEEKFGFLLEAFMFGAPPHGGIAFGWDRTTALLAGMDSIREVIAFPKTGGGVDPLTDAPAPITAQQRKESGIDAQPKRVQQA
The assay is described as follows: Assay for Asp RNA synthetase-1 from Mycobacterium tuberculosis. Details: scale not given: direction of the effect not stated beside the values. Format: functional. The following applies: 30 µM.

Assay [2] has as its target Shiga toxin 2 (Escherichia coli O157:H7) (UniProt P09385+P09386). The assay is described as follows: E. coli 0.157:H7 Shiga Toxin SOP - stx2 screening assay. Format: functional. More on the design: scale not given: direction of the effect not stated beside the values. The following applies: 30 µM.

With `CC1c2ncc(CNC(=O)C3CC3)n2CCN1Cc1cnn(C)c1` (configuration not stated), the Percent Effect in assay [1] was 7.02%; in assay [2], -27.6%.

Consider `CCn1cc(NC(=O)NCC2(N3CCOCC3)CCSC2)cn1` (configuration not stated), for which the results for the Percent Effect in assay [1] and in assay [2] were 1.79% and -20%, respectively.

For the molecule `COc1ccc(CNCC2CC2)cc1F`, the Percent Effect in assay [1] amounted to 2.55%; in assay [2], 28.8%.

In the case of `CC(C)(NCC(=O)NCCC#N)c1ccc2c(c1)OCCO2`, the Percent Effect in assay [1] is 11.1%; in assay [2] it was 14.2%.

On to `CC(C)OCCN1CCC(N2CCN(C)C2=O)CC1`, for which the Percent Effect in assay [1] is 0.182%; in assay [2], -16.8%.

For the molecule `Cc1cnn(CC(C)NCc2csc(-c3cnn(C)c3)n2)c1` (configuration not stated), the Percent Effect was 1.91% in assay [1] and -23.5% in assay [2].

In the case of `O=C(c1ccncc1)N1CCCn2c(CN3CCCCC3)nnc2C1`, the Percent Effect is -3.93% in assay [1] and -4.1% in assay [2].

Consider `Cn1cc(NC(=O)N2CCC(c3ccccc3)CC2)ccc1=O`, for which the Percent Effect in assay [1] is 55%; in assay [2], 21.8%.

For `Cc1cc(-c2nnn(CCC(N)=O)n2)ccc1F`, the Percent Effect in assay [1] was -0.912%; in assay [2] it was -20.8%.

Consider `CO[C@H]1CN(Cc2cccc(C#N)c2)[C@@H]2COC[C@H]12`, for which the Percent Effect in assay [1] is 4.8%; in assay [2] it was -22.2%.

Consider `COc1ccc(C(=O)N2Cc3c(Cn4ccnc4)nn(C)c3C2)cc1`, for which the Percent Effect in assay [1] was -10.7%; in assay [2] it was -6.82%.

With `COc1ccc(CNC(=O)CNc2cc3c(cc2Cl)OCCCO3)cc1`, the Percent Effect was 2.02% in assay [1] and 0.898% in assay [2].

With `Cc1csc(N2CCN(C(=O)Cc3ccsc3)CC2)n1`, the Percent Effect is 6.55% in assay [1] and -7.04% in assay [2].

Regarding `CC(C)c1cc(NC(=O)CN2CCc3ccccc3C2)on1`, the Percent Effect was -1% in assay [1] and -13% in assay [2].

For the molecule `CCNC(=O)[C@@H]1C[C@@H](NC(=O)c2cccnc2O)CN1Cc1ccsc1`, the Percent Effect in assay [1] was -2.94%; in assay [2] it was 19.7%.

Turning to `O=C(C1CCC1)N1CCN(Cc2ccsc2)[C@H]2CS(=O)(=O)C[C@H]21`, the Percent Effect in assay [1] is -4.67%; in assay [2], -39.6%.

On to `COc1ccc(CNC2CCN(CCc3ccncc3)CC2)cc1O`, for which the Percent Effect in assay [1] is 5.98%; in assay [2], -49.6%.

Regarding `Cn1cc(C(=O)NC[C@@H]2OC[C@H]3CN(Cc4ccco4)CC[C@H]32)cn1`, the Percent Effect is -0.729% in assay [1] and -33.5% in assay [2].

For `CN1CCc2nc(C3CCN(C(=O)CCC4CCCC4)CC3)ncc2C1`, the values for the Percent Effect in assay [1] and in assay [2] were 2.63% and -43.2%, respectively.

Regarding `COCCNC(=O)C1(c2ccccc2C)CCOCC1`, the values for the Percent Effect in assay [1] and in assay [2] were -1.82% and 19.2%, respectively.

Turning to `CCn1cnnc1CNC(=O)NC(C)c1cccs1` (configuration not stated), the Percent Effect in assay [1] was 0.243%; in assay [2], -10.2%.

For the molecule `CCCc1nc(C)cc(N2CCC3(CCC(=O)N(CC4CC4)C3)CC2)n1`, the Percent Effect in assay [1] was 3.82%; in assay [2], -18.5%.

As for `CC[C@@]1(O)CCN(C(=O)c2ccc(SC)cc2)C[C@H]1O`, the Percent Effect in assay [1] is -1.2%; in assay [2], 5.8%.

`Cc1ccc(CN2CCC3(CC(C(=O)NCC4CC4)=NO3)C2)cc1C` (configuration not stated): the values for the Percent Effect in assay [1] and in assay [2] were 7.45% and -15.5%, respectively.

For the molecule `c1coc(-c2nnc(CN3CCOC(Cn4cccn4)C3)o2)c1` (configuration not stated), the figures for the Percent Effect in assay [1] and in assay [2] were -4.34% and 3.23%, respectively.

For the molecule `O=C(CSC1=NS(=O)(=O)c2cc(F)ccc2N1)Nc1cccc(Cl)c1`, the Percent Effect in assay [1] is 4.04%; in assay [2], -1.14%.

`Cc1nc(C)n(C2CCCN(C(=O)c3cnc[nH]3)C2)n1` (configuration not stated): the results for the Percent Effect in assay [1] and in assay [2] were -5.96% and 9.84%, respectively.

For `CCN1CCN(Cc2coc(-c3cccc(F)c3)n2)CC1`, the figures for the Percent Effect in assay [1] and in assay [2] were -7.31% and -35.5%, respectively.

For `Cc1ccc(CC(=O)NC(C)C(=O)N2CCS(=O)(=O)CC2)cc1` (configuration not stated), the Percent Effect in assay [1] turned out to be 0.123%; in assay [2] it was 1.85%.

With `CC(=O)N1CCN(CC2CCOc3ccccc3C2)CC1` (configuration not stated), the figures for the Percent Effect in assay [1] and in assay [2] were 1.75% and -26.3%, respectively.

Turning to `Cc1nc(CN2CCN(Cc3ccoc3)Cc3cccnc32)cs1`, the values for the Percent Effect in assay [1] and in assay [2] were 4.04% and -1.98%, respectively.

Take `COc1ncccc1CN1Cc2nnn(C)c2C(COCC2CC2)C1` (configuration not stated): the Percent Effect in assay [1] was 4.09%; in assay [2] it was -10.1%.

Regarding `COc1ccc(CNC(=O)NCc2c(C)cc(C)[nH]c2=O)cc1`, the values for the Percent Effect in assay [1] and in assay [2] were 4.97% and 34.9%, respectively.

With `COc1ccc(C2(NC(=O)CCn3cncn3)CCCCC2)cc1`, the Percent Effect in assay [1] was -7.19%; in assay [2], 1.34%.

Regarding `Nc1nc(CN2CCCC(Cn3cncn3)C2)nc2ccccc12` (configuration not stated), the Percent Effect was 0.466% in assay [1] and -13.2% in assay [2].

In the case of `Cc1ccc(C(=O)NC(C)CN2CCCC2=O)c(=O)[nH]1` (configuration not stated), the Percent Effect was -2.42% in assay [1] and -3.66% in assay [2].

For `Cc1cccc(NC(=O)NCCCn2nc3ccccn3c2=O)c1C`, the Percent Effect in assay [1] is 3.46%; in assay [2], 19.3%.

For `N#Cc1cccc(SCCS(N)(=O)=O)c1`, the Percent Effect in assay [1] is 0.306%; in assay [2], -7.47%.

On to `Cn1ccc(C(=O)N2CCC[C@]3(C[C@@H](OCc4ccccn4)CO3)C2)n1`, for which the Percent Effect in assay [1] is -1.05%; in assay [2], -3.97%.

Turning to `O=C(c1ccsc1)N1C[C@@H]2C[C@@H](c3nnc(C4CC4)o3)O[C@@H]2C1`, the results for the Percent Effect in assay [1] and in assay [2] were 6.08% and -18.3%, respectively.

Take `CC(C)N(C)C(=O)CN1CCCC(c2ccc(C(=O)O)cc2)C1` (configuration not stated): the Percent Effect was -0.982% in assay [1] and 5.69% in assay [2].

On to `c1cnc(N2CCCC(NCc3cccc4c3OCCO4)C2)nc1` (configuration not stated), for which the Percent Effect is -1.35% in assay [1] and 4.24% in assay [2].

For `Cc1ccc(N2CCCC(NCC(=O)NC3CCOCC3)C2)nn1` (configuration not stated), the Percent Effect in assay [1] is 5.08%; in assay [2] it was -27.9%.

On to `CN1CCc2cc(C(CNS(=O)(=O)c3cccs3)N3CCCC3)ccc21` (configuration not stated), for which the Percent Effect was -0.102% in assay [1] and -6.23% in assay [2].

For `Cc1cccc(C(=O)Nc2ccc(OC3CCN(C)CC3)cc2)c1`, the Percent Effect was 0.862% in assay [1] and -60.2% in assay [2].

Turning to `O=C1CCc2cc(-c3csc(CCN4CCCC4=O)n3)ccc2N1`, the Percent Effect was -0.577% in assay [1] and -10.4% in assay [2].
